HTR5A inv ag: inverse agonist of human HTR5A in OPRM1-OPRD1 counter-screen; P47898; HTR5A cell line, luminescence, inverse agonism; inhibition, % at 9.3 µM; 0.083% of 340,000 active; in the data active = inhibition mostly above about 23%, no sharp cut-off; inactive = mostly below about 18%;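 also: 0% = cells with DMSO and 100% = no-cell wells with DMSO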
Target sequence (P47898 whole entry, looked up): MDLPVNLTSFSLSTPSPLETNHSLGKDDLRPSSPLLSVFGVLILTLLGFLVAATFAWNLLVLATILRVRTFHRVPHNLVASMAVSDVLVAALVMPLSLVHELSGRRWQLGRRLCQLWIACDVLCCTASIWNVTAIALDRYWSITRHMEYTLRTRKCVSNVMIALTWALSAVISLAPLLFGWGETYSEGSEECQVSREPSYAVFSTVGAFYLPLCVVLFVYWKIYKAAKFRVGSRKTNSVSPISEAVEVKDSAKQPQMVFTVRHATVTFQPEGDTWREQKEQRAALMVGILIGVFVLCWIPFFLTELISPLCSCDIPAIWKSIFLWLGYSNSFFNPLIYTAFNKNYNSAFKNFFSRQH
MOR-DOR inv ag: inverse agonists of human mu-delta opioid receptor heterodimerization; inhibition, % at 9.3 µM; 0.21% of 340,000 active; cell-based MOR-DOR heterodimer luminescence, inverse agonism; AID 504357; in the data active = inhibition above about 22%, passing the limit was not always enough;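 also: 0% = cells with DMSO and 100% = wells without cells with DMSO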
OPRM1-OPRD1 ag: OPRM1-OPRD1 heterodimerization agonism; cells, luminescence; activation, % at 9.3 µM; 0.3% of 340,000 active;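 also: 0% = vehicle-treated cells and 100% = reference agonist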
HTR5A ag: activates human HTR5A in OPRM1-OPRD1 agonist counter-screen | HTR5A agonist assay, luminescence, cell-based | activation, % at 9.3 µM | 0.61% of 340,000 active | AID 504692; in the data active = activation mostly above about 9.5%, no sharp cut-off; inactive = mostly below about 7.6%;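 also: 0% = cells with vehicle only and 100% = reference agonist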
OPRM1-D1 ag cf: OPRM1-OPRD1 heterodimer agonism, confirmation. shares compounds with OPRM1-OPRD1 ag. cells, MOR-DOR heterodimerization, luminescence complementation. activation, % at 9.3 µM. 45% of 830 active. AID 504904;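 also: 0% = vehicle-treated cells and 100% = reference agonist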
HTR5A ag counter: activates human HTR5A in OPRM1-OPRD1 agonist counter-screen | shares compounds with OPRM1-OPRD1 ag | HTR5A agonist counterscreen, cell luminescence | activation, % at 9.3 µM | 8% of 830 active | AID 504905; in the data active = activation above about 17%;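 also: 0% = vehicle-treated cells and 100% = reference agonist response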
Active calls of the source: *. The list is not random: actives were taken first. Their share in the collection is about 1.1%. Rule as the data show it, unless noted: active = activation above about 18%; inactive = the rest.

Results for O=c1c2c(n3cnnc3n1-c1ccccc1)-c1ccccc1CC21CCCCC1 ?
HTR5A inv ag: -16; MOR-DOR inv ag: 4; OPRM1-OPRD1 ag: -1; HTR5A ag: 3

Results for CN(C)C(CNC(=O)/C=C/c1cccc(Cl)c1)c1ccccc1 (stereo not drawn) ?
HTR5A inv ag: 9; MOR-DOR inv ag: inactive; OPRM1-OPRD1 ag: 275*; HTR5A ag: -3; OPRM1-D1 ag cf: 10; HTR5A ag counter: 6

What do the screens show for `COc1ccccc1CN(Cc1nc2ccccc2c(=O)[nH]1)S(=O)(=O)c1ccc2ccccc2c1`?
HTR5A inv ag: 5; MOR-DOR inv ag: -120; OPRM1-OPRD1 ag: 20*; HTR5A ag: -2; OPRM1-D1 ag cf: -1; HTR5A ag counter: 0

How did O=C1C(=O)c2ccc(-c3ccccc3)cc2-c2ccccc21 do in these assays?
HTR5A inv ag: -22; MOR-DOR inv ag: -118; OPRM1-OPRD1 ag: 26*; HTR5A ag: 5; OPRM1-D1 ag cf: 0; HTR5A ag counter: 3

What do the screens show for `COc1cccc(C2N(c3ccccc3)CCN2c2ccccc2)c1OC`?
HTR5A inv ag: -11; MOR-DOR inv ag: 9; OPRM1-OPRD1 ag: -2; HTR5A ag: 4

How did O=C(O)CSc1ccc2ccccc2n1 do in these assays?
HTR5A inv ag: -5; MOR-DOR inv ag: -8; OPRM1-OPRD1 ag: 1; HTR5A ag: 2

What do the screens show for `Cn1nnc(NC(=S)NC(=O)c2ccco2)n1`?
HTR5A inv ag: 20; MOR-DOR inv ag: 24; OPRM1-OPRD1 ag: -5; HTR5A ag: -6

How did COc1cc(Br)cc(/C=N/NC(=O)Cc2ccc(C(F)(F)F)cc2[N+](=O)[O-])c1O do in these assays?
HTR5A inv ag: -36; MOR-DOR inv ag: -96; OPRM1-OPRD1 ag: 18*; HTR5A ag: 4; OPRM1-D1 ag cf: 42*; HTR5A ag counter: 2

Results for OC(CNCC(c1ccc(Cl)cc1Cl)c1c[nH]c2ccccc12)c1ccccc1 (stereo not drawn) ?
HTR5A inv ag: -42; MOR-DOR inv ag: -271; OPRM1-OPRD1 ag: 55*; HTR5A ag: 15*; OPRM1-D1 ag cf: 0; HTR5A ag counter: 1

How did COc1cc(CNc2ccc(O)cc2)cc(Br)c1OCc1ccccc1F do in these assays?
HTR5A inv ag: -8; MOR-DOR inv ag: -145; OPRM1-OPRD1 ag: 28*; HTR5A ag: 2; OPRM1-D1 ag cf: 1; HTR5A ag counter: 0

How did COC(=O)C1=C(C)N(CCCC(=O)O)C(=O)NC1c1ccccc1OS(=O)(=O)c1ccccc1[N+](=O)[O-] (stereo not drawn) do in these assays?
HTR5A inv ag: 6; MOR-DOR inv ag: -296; OPRM1-OPRD1 ag: 51*; HTR5A ag: -2; OPRM1-D1 ag cf: 47*; HTR5A ag counter: 5

How did O=C(Cn1c(-c2ccccc2)c[n+]2ccsc12)c1ccc(Br)cc1 do in these assays?
HTR5A inv ag: -12; MOR-DOR inv ag: inactive; OPRM1-OPRD1 ag: 171*; HTR5A ag: 4; OPRM1-D1 ag cf: 3; HTR5A ag counter: -1

What do the screens show for `Cc1cc(NC(=O)CN2CCc3ccccc3C2)nc2c1c(=O)oc1ccccc12`?
HTR5A inv ag: 8; MOR-DOR inv ag: inactive; OPRM1-OPRD1 ag: 518*; HTR5A ag: -3; OPRM1-D1 ag cf: -4; HTR5A ag counter: 5

Results for COc1cc(C(=O)NCC(=O)N/N=C/c2ccc(-c3ccc([N+](=O)[O-])cc3)o2)cc(OC)c1OC ?
HTR5A inv ag: -5; MOR-DOR inv ag: -11; OPRM1-OPRD1 ag: 2; HTR5A ag: 2

What do the screens show for `COc1ccc(CN(CCN(C)C)c2ccccn2)cc1`?
HTR5A inv ag: -30; MOR-DOR inv ag: 15; OPRM1-OPRD1 ag: -3; HTR5A ag: 8

Results for CCOc1ccc(NC(=S)Nc2ccc3nsnc3c2)cc1 ?
HTR5A inv ag: 12; MOR-DOR inv ag: -138; OPRM1-OPRD1 ag: 22*; HTR5A ag: 4; OPRM1-D1 ag cf: 6; HTR5A ag counter: 3

How did CCCCNC1=C(Br)C(=O)CC(C)(C)C1 do in these assays?
HTR5A inv ag: 1; MOR-DOR inv ag: 19; OPRM1-OPRD1 ag: -5; HTR5A ag: 0

How did CCCc1cc(=O)[nH]c(SCC(=O)N2CCc3ccccc3C2)n1 do in these assays?
HTR5A inv ag: 5; MOR-DOR inv ag: 4; OPRM1-OPRD1 ag: -1; HTR5A ag: 1

Results for CCOC(=O)C1(CCOc2ccccc2)CCN(Cc2cnc(C)s2)CC1 ?
HTR5A inv ag: 7; MOR-DOR inv ag: -397; OPRM1-OPRD1 ag: 72*; HTR5A ag: -2; OPRM1-D1 ag cf: 80*; HTR5A ag counter: -1

How did O=C(COC(=O)c1nc(Cl)ccc1Cl)Nc1ccc2c(c1)OCO2 do in these assays?
HTR5A inv ag: 16; MOR-DOR inv ag: 18; OPRM1-OPRD1 ag: -4; HTR5A ag: 11

Results for CC(C)(C)C1CCC(=NNc2nc3ccccc3[nH]2)CC1 (stereo not drawn) ?
HTR5A inv ag: 1; MOR-DOR inv ag: 7; OPRM1-OPRD1 ag: -1; HTR5A ag: -1

How did CCSc1nnc2c(n1)OC1(CCCC1)Nc1ccccc1-2 do in these assays?
HTR5A inv ag: 3; MOR-DOR inv ag: 4; OPRM1-OPRD1 ag: -1; HTR5A ag: -1

What do the screens show for `Cc1cccc(C(C(=O)NC2CCCCC2)N(C(=O)c2csnn2)C2CC2)c1` (stereo not drawn)?
HTR5A inv ag: -11; MOR-DOR inv ag: 8; OPRM1-OPRD1 ag: -1; HTR5A ag: 5

What do the screens show for `COc1ccc2cc(C)c(SCC(=O)Nc3cc(C)on3)nc2c1`?
HTR5A inv ag: -1; MOR-DOR inv ag: -110; OPRM1-OPRD1 ag: 18*; HTR5A ag: 0; OPRM1-D1 ag cf: 10; HTR5A ag counter: 4

What do the screens show for `CCOC(=O)c1c(C)[nH]c(C(=O)OCC(O)=C(C#N)c2nc3ccccc3[nH]2)c1C`?
HTR5A inv ag: -50; MOR-DOR inv ag: -193; OPRM1-OPRD1 ag: 38*; HTR5A ag: 13*; OPRM1-D1 ag cf: 31*; HTR5A ag counter: 7

Results for CC1CN(C)C(C)c2c1oc1ccc(N)cc21 (stereo not drawn) ?
HTR5A inv ag: -12; MOR-DOR inv ag: -373; OPRM1-OPRD1 ag: 72*; HTR5A ag: -3; OPRM1-D1 ag cf: 58*; HTR5A ag counter: 4

Results for COc1ccc(C(CNC(=O)c2cccc(S(=O)(=O)NCc3ccccc3)c2)N(C)C)cc1 (stereo not drawn) ?
HTR5A inv ag: 12; MOR-DOR inv ag: -104; OPRM1-OPRD1 ag: 20*; HTR5A ag: -2; OPRM1-D1 ag cf: 15; HTR5A ag counter: 0

How did O=C1C=C(c2c(O)ccc3ccccc23)c2ccccc2C1=O do in these assays?
HTR5A inv ag: -39; MOR-DOR inv ag: -280; OPRM1-OPRD1 ag: 54*; HTR5A ag: 10; OPRM1-D1 ag cf: 47*; HTR5A ag counter: 14

How did CCN1CCN(CC(O)COc2ccc(Cl)cc2)CC1 (stereo not drawn) do in these assays?
HTR5A inv ag: 12; MOR-DOR inv ag: 11; OPRM1-OPRD1 ag: -2; HTR5A ag: 5
